ERK AVP block: blocks ERK signaling stimulated by vasopressin. HEK293-V1b, vasopressin-stimulated pERK AlphaScreen. Potency, µM (titrated, usually from 57.5 µM), actives largely listed as inhibitors. 72,000 compounds, 0.99% hits. AID 995; further: nearly all actives have a fitted effect of over 55% in size
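Overnight-seeded V1b-HEK293 cells in 1% FBS got compound, then vasopressin (25 nM final, 5 min, 37C), then lysis buffer. AlphaScreen detection of phospho-ERK; activity normalized to basal and full-stimulation controls.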
GBA mod: modulators of human glucocerebrosidase; P04062; purified enzyme, resorufin glucoside fluorescence (screen aimed at inhibitors), 20 min; Potency, µM; 48,000 compounds, 1.1% hits; in the data active means potency below about 15 µM; inconclusive means mostly about 16 µM to 33 µM;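 further: the screen sought inhibitors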
Target sequence (P04062 whole entry, looked up): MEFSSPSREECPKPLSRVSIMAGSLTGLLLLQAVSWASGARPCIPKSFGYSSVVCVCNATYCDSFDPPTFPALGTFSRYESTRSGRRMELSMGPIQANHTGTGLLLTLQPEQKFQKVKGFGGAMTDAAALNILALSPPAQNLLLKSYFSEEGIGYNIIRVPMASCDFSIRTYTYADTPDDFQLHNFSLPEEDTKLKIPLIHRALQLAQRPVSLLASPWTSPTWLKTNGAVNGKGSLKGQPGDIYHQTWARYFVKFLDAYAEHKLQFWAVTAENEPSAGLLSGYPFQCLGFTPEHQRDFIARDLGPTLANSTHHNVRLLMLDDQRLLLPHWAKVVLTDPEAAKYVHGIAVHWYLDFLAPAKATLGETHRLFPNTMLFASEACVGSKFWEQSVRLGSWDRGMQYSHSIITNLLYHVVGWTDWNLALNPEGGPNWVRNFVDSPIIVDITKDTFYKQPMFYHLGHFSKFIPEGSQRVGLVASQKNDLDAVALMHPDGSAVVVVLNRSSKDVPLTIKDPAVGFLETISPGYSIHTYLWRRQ
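Normal human glucocerebrosidase (0.2 nM final) was assayed with resorufin β-D-glucopyranoside (30 uM final) in 50mM citric acid/KH2PO4, 10mM sodium taurocholate, 0.01% tween-20, pH 5.9. Compounds were titrated; fluorescence (Ex 548, Em 600) read after 20 min at RT.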
Luciferase inh: firefly luciferase inhibition; P08659; 72,000 compounds, 2.2% hits; Potency, µM (highest dose often 57.1 µM), usual class: inhibitors; purified firefly luciferase, luminescence, 8 min; further: nearly all actives have a fitted effect of over 40% in size
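Substrate buffer containing 10 uM ATP (pH 7.2 imidazole, Mg2+, KCl, detergent, BSA) is dispensed, compound pinned in, then luciferase/luciferin detector mix added. After 8 min at ambient temperature, light output is measured.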
Bst PK mod: alters activity of Bacillus stearothermophilus pyruvate kinase. 51,000 compounds, 1.2% hits. purified pyruvate kinase, luminescence ATP production; ribose 5-phosphate activator present at AC10. Potency, µM. AID 361; in the data active means potency below about 11 µM; inconclusive means mostly about 12 µM to 25 µM;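 the screen sought inhibitors and activators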
A number is an active result; 0 = inactive; ? = inconclusive; - = no result given; [ ] = dose if it differs, or a comment. Compounds with a hit are over-represented: about 3.9% of the library has one in this group of screens. Unless noted, the call rests on the fitted dose curve; in most records, active means well fitted curve in the direction sought with a large enough effect; inconclusive means small, poorly fitted or top-dose-only effect, or another doubt; inactive means no such curve, though single readings can be large; an effect the other way counts as inactive or inconclusive.

SMILES	ERK AVP block	GBA mod	Luciferase inh	Bst PK mod
CCOc1ccc(-c2nnc(N)o2)cc1	0	0	0	-
Cc1ccc(SCCNC(=O)CN2C(=O)c3ccccc3S2(=O)=O)cc1	7.9µM	0	0	-
COc1ccc(NC(=O)Nc2cccc(C)n2)cc1	0	-	16µM	-
CCc1ccc2[nH]c(=O)c(CN(CCCN3CCOCC3)C(=O)Nc3ccccc3)cc2c1	0	0	0	-
COCCNc1c(-c2ccc(O)cc2)nc2ccc(Cl)cn12	0	6.94	0	0
O=C(CSc1nc2ccccc2[nH]1)c1ccc2c(c1)OCO2	0	0	0	0
O=c1c(-c2cc(F)cc(F)c2)nc2cnc(N3CCNCC3)nc2n1-c1ccccc1	0	-	0[11.4 µM]	-
CCc1ccc2[nH]c(=O)c(CN(CCCN3CCOCC3)C(=O)Nc3ccc(Cl)cc3)cc2c1	0	0	0	6.6
CCc1nnc(NC(=O)CSc2nnc(Cc3ccccc3)o2)s1	0	?	0	0
Nc1nnc(-c2ccccc2)c(-c2ccccc2)n1	0	0	0	0
O=C(NCCN1CCOCC1)NC1(C(F)(F)F)Oc2ccccc2O1	0	0	0	0
CC(=O)c1c(C)n(C)c2ccc(OC(=O)c3ccco3)cc12	0	0	0	8.4
CN(C)c1ccc(C(=C2C=CC(=[N+](C)C)C=C2)c2ccccc2)cc1	13µM	-	0[11.4 µM]	-
CCOc1ccccc1N1CCN(S(=O)(=O)c2ccc(Cl)s2)CC1	0	0	0	?
FC(F)(F)c1ccccc1-c1nc(NC2CC2)c2ccccc2n1	0	-	0[2.29 µM]	-
O=C1c2ccccc2C(=O)N1Cc1ccco1	0	0	0	0
C(/C=C\c1ccccc1)=Nc1ccc2c(c1)Cc1ccccc1-2	0[11.5 µM]	-	0[11.4 µM]	-
CN1CCN(c2ccc(NC(=O)c3ccc4c(c3)OCO4)cc2)CC1	0	0	25µM	-
CN=CC1=C(O)c2ccccc2C1=O	?	0	0	-
Cc1nc2cc(NC(=O)Nc3nccs3)ccc2n1C	0	-	6.31µM	11.1
Cc1nnc2n(Cc3ccccc3)c(=O)c3c4c(sc3n12)CCCC4	0	0	0	0
c1ccc(Nc2nc(-c3cccnc3)cs2)nc1	0	0	3.98µM	?
CCC(=O)OC1C2CC3=C4CC(=O)OC(c5ccoc5)[C@]4(C)CCC3[C@@](C)(C2=O)C(CC(=O)OC)C1(C)C (some centres undefined)	0	-	-	-
CCCNC(=O)OC[C@H]1O[C@@H](CCO/N=C2/C[C@@H](O)[C@@H](O)[C@@H]3[C@@H]4C(=O)N(CC)C(=O)[C@H]4CC[C@@H]23)C=C[C@@H]1Oc1ccc(OC)cc1	0[11.5 µM]	-	0[11.4 µM]	-
O=S(=O)(c1cccc2cccnc12)N1CCc2ccccc21	0	0	0	1.4
SMILES	ERK AVP block	GBA mod	Luciferase inh	Bst PK mod
CC(=O)c1n[nH]nc1NC(=O)c1ccccc1	0	0	0	0
COCC(=O)N1CCC2(CCN(Cc3ccccc3)CC2)CC1	0	-	0[11.4 µM]	-
N#CCCn1c(=O)c(-c2ccc(F)cc2)nc2cnc(Oc3ccccc3)nc21	0	-	0[11.4 µM]	-
COc1ccc(-c2cc3nc4n(c(=O)c3s2)CCC4)cc1	0	0	2.5µM	3.8
CCN(CC)C(=O)c1csc(Nc2ccc(C)cc2)n1	?	-	0	0
COc1cc(N)c(Cl)cc1C(=O)N[C@H]1CCN(CCCOc2ccc(F)cc2)C[C@@H]1OC	31.6µM	-	0	-
O=c1cc(-c2ccc(O)cc2)oc2cc(OC3OC(CO)C(O)C(O)[C@H]3O[C@@H]3OC[C@@](O)(CO)C3O)cc(O)c12 (some centres undefined)	0	-	-	-
CCCCCC/C(C=O)=C\c1ccccc1	0	-	-	-
O=C(c1cc2n(n1)C(C(F)(F)F)CC(c1ccco1)N2)N1CCc2ccccc2C1 (centres undefined)	25µM	0	0	0
Cn1c(=O)c(C(=O)COC(=O)c2cc(C(F)(F)F)nc3c(C(F)(F)F)cccc23)c(N)n(Cc2ccccc2)c1=O	0	-	-	-
O=C(CN1C(=O)c2cccc3cccc1c23)Nc1cccnc1	0	0	0	10.4
Brc1cccc(-c2nnc(-c3ccccc3)o2)c1	0	-	16µM	0
CN(c1cccc(NC(=O)COc2ccccc2)c1)S(C)(=O)=O	0	0	?	0
COc1ccc(CCn2c(-c3ccco3)nc3ccccc3c2=O)cc1OC	10µM	-	0	-
COc1ccccc1N1CCN(S(=O)(=O)c2cccc3nsnc23)CC1	0	0	0	7.36
O=C1[C@H]2[C@H]3[C@H](O)[C@H](O)C/C(=N/OC[C@@H](O)COCc4ccco4)[C@H]3CC[C@@H]2C(=O)N1c1cccc(Oc2ccccc2)c1	0[11.5 µM]	-	0[11.4 µM]	-
O=c1c(-c2cccs2)nc2cnc(N3CCNCC3)nc2n1CCc1ccccc1	0	-	0[11.4 µM]	-
CCOC(=O)N1CCc2c(sc3c2C(=O)NC(c2ccccc2)N3)C1 (centres undefined)	?	4.02	0	0
CO[C@@H]1COC(=O)C/C=C\[C@@H](C)[C@H](OC)COC(=O)C/C=C\[C@H]1C	0[11.5 µM]	-	0[11.4 µM]	-
O=C(CC(=O)c1ccccc1)Nc1ccc2c(c1)OCCO2	0	0	20µM	-
COc1cccc(NC(=O)N2CCN(Cc3nc4ccccc4c(=O)[nH]3)CC2)c1	0	0	0	0
Brc1ccc2c(c1)c1nc3ccccc3nc1n2CCN1CCOCC1	31.6µM	-	0	-
CCOC(=O)CNC(=O)CSc1ncnc2c1cnn2-c1ccc(C)cc1	7.94µM	0	0	0
COc1cccc(CNc2ccc3c(c2)ncn3C(C)C)c1OC	-	-	12.6µM	-
COCCNc1ncnc2c1cnn2-c1ccc(Cl)cc1	-	-	10µM	10
SMILES	ERK AVP block	GBA mod	Luciferase inh	Bst PK mod
COc1cc(NC(=O)c2cc(C(C)C)on2)cc(OC)c1OC	0	-	0	-
COCCN1Cc2cccc(C(=O)Nc3cccc(OC)c3)c2C1=O	0	0	0	-
Cn1c(-c2ccc3ccccc3n2)nc2cnccc21	0	0	12.6µM	?
Cc1noc(C)c1-c1cncnc1NCc1ccccc1	0	-	0[2.29 µM]	-
O=C(Nc1nc(-c2ccccc2)cs1)c1cccs1	16µM	-	13µM	-
Cc1cc(N2CCOCC2)nc2ccc(NC(=O)CCC(=O)N3CCCCC3)cc12	0	2.4	?	0
O=C(Nc1cccc(F)c1)N1CCC2(CC1)CCN(C(=O)c1ccncc1)CC2	0	-	0[11.4 µM]	-
O=C(c1cc(-c2ccc3c(c2)OCO3)on1)N1CCOCC1	0	0	7.9µM	?
CCOC(=O)CCn1nc(-c2ccc(Cl)cc2)cc1N	0	0	0	-
C=CCNc1nc(NC(C)(C)CO)nc(OCC)n1	0	0	0	0
NCC(O)CC(=O)O (centres undefined)	0	-	-	-
O=C(Cn1cnc2ccccc2c1=O)Nc1ccc2c(c1)OCCO2	0	0	12.6µM	0
COc1cc2c(cc1OC)C(C)N(C(=O)c1cc3n(n1)C(C(F)(F)F)CC(c1ccco1)N3)CC2 (centres undefined)	?	0	0	0
NC(=O)C[C@H](N)C(N)=O	0[11.5 µM]	-	0[11.4 µM]	-
CCc1ccc(-c2cn3nc(C)c(C)nc3n2)cc1	-	-	1µM	1.5
Cc1ccc(CNC(=O)[C@H](C)[C@H]2C[C@]2(C)[C@H](NC(=O)OCc2ccccc2)c2ccccc2)c(F)c1F	0	-	-	-

Bioassay records (PubChem BioAssay)
